# DAX1 inh-1 = DAX1 (NR0B1) inhibition, primary screen; HEK293T StAR-luciferase reporter, SF-1/DAX-1 repression relief; inhibition, % at 6.8 µM; actives 1.1% (n = 370,000);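 active = inhibition above the mean over all tested compounds plus 3 SD, cut at about 3.6% in these data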;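 note: 0% = DAX-1 cells with DMSO and 100% = cells lacking DAX-1 with DMSO; higher inhibition means more luminescence from relief of DAX-1 repression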
# hcDAF-12 act = H. contortus DAF-12 activation, primary screen; HEK293 hcDAF-12 lit1-tk-luc reporter, luminescence; 0% DMSO, 100% Δ7-dafachronic acid; activation, % at 6.8 µM; actives 1.4% (n = 370,000);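 active = activation above the mean of all tested compounds plus 3 SD, cut at about 5.5% in these data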;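 note: 100% = response to 3 µM Δ7-dafachronic acid high control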
# hgDAF12 agonist = hgDAF-12 agonism, primary luciferase screen; HEK293 GAL4-hgDAF12 UAS-luciferase reporter, agonist luminescence; normalized to butyrate control; activation, % at 6.8 µM; actives 1.8% (n = 370,000); AID 687014;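 active = activation above a cutoff set at the mean of all screened compounds plus 3 SD, cut at about 10% in these data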;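 note: 0% = DMSO wells and 100% = sodium butyrate wells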
# DAX1 inh-2 = inhibits human nuclear receptor DAX1 | actives 0.99% (n = 340,000) | HEK293 Gal4-DAX1 luciferase reporter, luminescence | inhibition, % at 6.75 µM | AID 504766 | P51843;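 active = inhibition above the mean over all tested compounds plus 3 SD, cut at about 4.2% in these data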;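 note: 0% = DAX1-transfected cells with DMSO and 100% = empty-vector control cells with DMSO; inhibition shows as a rise in luminescence from relieved DAX1 repression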
# Target sequence (P51843 207-470 limits assumed): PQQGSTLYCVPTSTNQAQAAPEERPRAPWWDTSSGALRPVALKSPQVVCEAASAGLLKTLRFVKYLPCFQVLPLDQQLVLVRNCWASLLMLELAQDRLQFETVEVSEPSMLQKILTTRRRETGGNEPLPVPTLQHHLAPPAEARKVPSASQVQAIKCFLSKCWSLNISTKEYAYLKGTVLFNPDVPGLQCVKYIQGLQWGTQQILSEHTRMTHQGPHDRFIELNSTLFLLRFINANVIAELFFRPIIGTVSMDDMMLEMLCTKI
# SMARCA2 act = SMARCA2 function activation, primary screen | MG213 cells, MMTV-luciferase reporter, dexamethasone, overnight | activation, % at 9.1 µM | actives 1% (n = 370,000); in the data active = activation above about 7.8%;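 note: 0% = vehicle wells and 100% = reference activator wells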
# ssDAF12 agonist = S. stercoralis DAF-12 activation, primary screen. HEK293 ssDAF-12/GRIP1 lit1-tk-luc reporter, luminescence; % of 3 µM dafachronic acid response. activation, % at 6.8 µM. actives 1% (n = 370,000). AID 652126;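 active = activation above the mean over all tested compounds plus 3 SD, cut at about 0.9% in these data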;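 note: 0% = DMSO-only wells and 100% = 3 µM delta7-dafachronic acid wells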
# SMARCA2 conf = confirmation of SMARCA2 (BRM) function activators; shares compounds with SMARCA2 act; MG213 cells, MMTV-luciferase with dexamethasone, luminescence, overnight; MG213 cells expressing E1A, Rb sequestered; DMSO wells 0%, reference activator 100%; activation, % at 9.1 µM; actives 30% (n = 3,500);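 active = activation above its plate's cutoff, the mean activation of tested wells plus 3 SD, cut at about 7.9% in these data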
# GAL4-VP16 Luc = GAL4-VP16 reporter activation counter-screen. shares compounds with SMARCA2 act. HEK293 GAL4-VP16 pG5luc reporter, luciferase luminescence; scaled: DMSO wells 0%, SAHA wells 100%. activation, % at 9.1 µM. actives 41% (n = 3,500). AID 686939;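 active = activation above the solvent-only control well mean plus 3 SD, averaged across control plates, cut at about 5.2% in these data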
# LXRb hcDAF ctr = LXR-beta agonism as hcDAF-12 counter-screen. shares compounds with hcDAF-12 act. HEK293 Gal4-LXR tk-luc reporter, luminescence, 24 h; normalized: DMSO 0%, positive control 100%. activation, % at 6.8 µM. 3,400 tested, under 10 active. AID 743027;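 active = mean percent activation of the reporter above a cutoff set as the average over tested compounds plus their standard deviation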
# Target sequence (P55055 whole entry, looked up, the tested form may be a part): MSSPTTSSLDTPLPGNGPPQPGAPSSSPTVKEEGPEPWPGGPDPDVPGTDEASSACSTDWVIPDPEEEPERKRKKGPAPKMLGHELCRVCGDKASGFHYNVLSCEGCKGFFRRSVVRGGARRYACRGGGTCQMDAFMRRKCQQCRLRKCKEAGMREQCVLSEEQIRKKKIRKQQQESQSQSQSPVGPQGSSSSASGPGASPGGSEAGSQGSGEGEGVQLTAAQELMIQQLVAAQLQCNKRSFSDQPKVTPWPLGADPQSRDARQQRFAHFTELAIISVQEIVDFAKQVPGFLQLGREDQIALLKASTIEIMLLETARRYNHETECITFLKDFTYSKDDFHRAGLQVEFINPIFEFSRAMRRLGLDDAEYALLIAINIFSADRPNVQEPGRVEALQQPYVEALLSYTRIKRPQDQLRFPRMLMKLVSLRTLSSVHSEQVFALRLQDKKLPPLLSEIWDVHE
# hcDAF12 ag = hcDAF-12 agonism, confirmation assay; actives 61% (n = 3,400); AID 743032; activation, % at 6.8 µM; shares compounds with hcDAF-12 act; HEK293 hcDAF-12 lit1-tk-luc reporter, luminescence; % of Δ7-dafachronic acid response;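 active = mean activation across triplicate tests above the threshold derived from the earlier primary screen, cut at about 5.5% in these data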;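 note: 0% = DMSO only wells and 100% = 3 µM Δ7-dafachronic acid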
# * hit, by the source's call; · = no result given. Shown are actives, neighbours in structure and some others; about 4.8% of the full set was active somewhere.
SMILES,DAX1 inh-1,hcDAF-12 act,hgDAF12 agonist,DAX1 inh-2,SMARCA2 act,ssDAF12 agonist,SMARCA2 conf,GAL4-VP16 Luc,LXRb hcDAF ctr,hcDAF12 ag
O=C1NC(c2ccccc2Br)=N/C1=C\c1ccco1,0.5,0.6,2.8,4.2,13.9*,-1.3,9.6*,7.3*,·,·
CCCC(=O)N(CCN1CCOCC1)c1nc2c(OCC)cccc2s1,·,·,·,-0.2,·,·,·,·,·,·
O=C(/C=C/Nc1ccc(F)cc1)c1cccs1,4.5*,10.6*,12.1*,0.5,8.8*,1.7*,11.2*,13.7*,2.1,18.2*
COc1ccc(-c2cc(-c3cc(C)ccc3O)[nH]n2)cc1,2.2,7.6*,7.6,2.8,16.4*,1.2*,17.5*,5.8*,0.4,2.9
Nc1c(Br)cc2oc(-c3ccccc3)nc2c1Br,2.0,7.4*,7.5,5.0*,9.5*,1.1*,12.3*,7.2*,1.2,16.9*
O=C1C(=O)N2C(=C1C(=O)N1CCCCCC1)c1ccccc1CC21CCCC1,-0.6,-1.8,-1.4,2.0,-0.5,-1.6,·,·,·,·
Cc1ccc(SCC(=O)Nc2ccc(N3CCN(C)CC3)c(F)c2)cc1,1.5,0.3,10.3,1.8,10.6*,0.5,4.7,3.7,·,·
c1ccc(CN2CCN(c3cnc4ccccc4n3)CC2)cc1,-0.7,1.5,4.9,1.8,6.9,-0.8,·,·,·,·
O=C(Nc1ncccc1O)c1ccc(Cl)c(S(=O)(=O)N2CCCCCC2)c1,0.6,-0.6,-1.1,-1.5,-1.9,-1.1,·,·,·,·
Cn1nnnc1SCc1ccc(C(=O)Nc2ccccc2F)cc1,0.7,-0.4,4.7,0.6,3.5,-1.2,·,·,·,·
CC(=O)Nc1ccc(S(=O)(=O)NCc2ccc(C)n2C)cc1,0.2,-1.5,-1.7,1.5,6.0,-0.9,·,·,·,·
O=C(N/N=C/c1cc2ccccc2[nH]1)c1ccccc1Cl,0.0,6.6*,5.6,2.1,8.2*,0.3,-2.1,-0.3,-0.1,3.6
Cc1cc(NC(=O)CN(C)CC(=O)Nc2ccc(Cl)c(C(F)(F)F)c2)no1,-0.7,-1.3,-1.8,-1.5,4.7,-0.9,·,·,·,·
NC(=S)Nc1nc2ccccc2s1,1.6,7.9*,9.7,0.2,15.6*,0.8,17.3*,5.5*,0.5,7.0*
O=C(NCc1cccs1)c1cccc2c(-c3cccnc3)coc12,-0.4,-1.2,6.4,·,-3.2,-1.4,·,·,·,·
O=C(Nc1nc2ccccc2s1)C1CCCO1 (stereo not given),2.1,7.5*,9.5,0.2,10.7*,0.5,10.9*,9.8*,1.1,6.7*
CC1(C)CC(=O)C/C(=N/NC(=O)c2ccc(-c3ccccc3)cc2)C1,-1.1,1.2,-4.5,-1.9,-1.1,-2.0,·,·,·,·
NC(=O)C1CC(=O)N(c2ccc(OCc3c(F)cccc3Cl)cc2)C1 (stereo not given),-0.2,-1.4,-4.0,0.3,1.0,-1.9,·,·,·,·
Cc1ccc(/C(C#N)=C\c2ccc(N3CCOCC3)o2)cc1,-1.0,-0.2,-4.4,-0.5,9.1*,-1.1,13.7*,21.2*,·,·
CC(/C=N/NC(=O)c1n[nH]c2c1CCC2)=C\c1ccccc1,3.5,3.4,2.4,-0.1,5.2,0.2,·,·,·,·
COC(=O)c1ccc(OCC(=O)c2ccccc2)cc1,2.4,9.0*,11.3*,2.6,12.3*,1.3*,10.7*,8.5*,1.0,4.8
O=C(NCc1ccc(F)cc1)C(c1cccnc1)N(C(=O)c1csnn1)c1ccccc1 (stereo not given),0.2,3.7,-2.3,-0.5,9.0*,-1.0,-4.4,0.3,·,·
N#Cc1c(NC(=O)CSc2nnc(-c3ccccc3)o2)sc2c1CCCC2,·,·,·,-0.3,·,·,·,·,·,·
N#C/C(=C(/O)c1ccc(F)cc1)c1nc2ccccc2s1,1.4,7.2*,11.3*,1.6,8.8*,0.5,-3.2,8.9*,0.2,2.2
CCCCC[n+]1ccn(-c2nc3ccccc3nc2[N-]S(=O)(=O)c2ccccc2)c1,0.6,0.7,1.3,2.5,-3.2,-0.2,·,·,·,·
SMILES,DAX1 inh-1,hcDAF-12 act,hgDAF12 agonist,DAX1 inh-2,SMARCA2 act,ssDAF12 agonist,SMARCA2 conf,GAL4-VP16 Luc,LXRb hcDAF ctr,hcDAF12 ag
NC(=O)C1CC(=O)N(c2ccc(OCc3c(Cl)cccc3Cl)cc2)C1 (stereo not given),-0.7,-1.5,-3.0,1.8,8.7*,-1.6,-5.2,0.8,·,·
CC(=O)c1cnc2cc(C)nn2c1C,0.6,-0.1,0.9,0.2,0.3,-0.2,·,·,·,·
O=C1Nc2ccccc2/C1=C/c1cnc(-c2ccccc2)[nH]1,0.8,9.7*,5.4,4.7*,18.1*,1.2*,13.1*,11.2*,0.8,9.8*
Cc1csc(-c2coc3cc(O)cc(C)c3c2=O)n1,0.8,12.7*,9.5,2.7,9.0*,1.6*,15.5*,7.5*,0.7,10.7*
Cn1c(/C(C#N)=C/c2cccc(O)c2)nc2ccccc21,0.8,0.7,-5.6,0.8,3.7,-0.9,·,·,·,·
COC(=O)[C@]12C[C@H](CC(=O)NCc3ccc(C)o3)C(=O)N(Cc3ccccc3)C1=C[C@H](COCc1ccccc1)O[C@@H]2C,-1.6,-1.1,0.7,·,-4.0,-0.5,·,·,·,·
COc1ccc(C2Nc3ccccc3C(=O)N2c2ccc(C)cc2)cc1COc1ccccn1 (stereo not given),3.6*,6.9*,7.5,-1.1,13.8*,0.5,12.4*,5.0,0.6,8.7*
COc1ccc(-c2cc(NC=O)c3ncc(-c4cccc(C(C)=O)c4)n3c2)cc1,-1.7,-1.9,-2.2,·,0.3,-1.6,·,·,·,·
Nc1c2ccccc2nc2ccccc12,0.5,13.5*,4.5,3.2,54.8*,2.6*,110.4*,1.6,1.3,25.1*
N/C(CS(=O)(=O)c1ccccn1)=N\OC(=O)c1ccccc1Cl,1.1,7.3*,8.2,·,10.9*,-0.4,3.5,8.0*,0.6,3.5
N#C/C(=N\Nc1ccc(F)cc1)C(=O)C1CC1,0.1,-0.1,0.5,·,-3.0,-0.9,·,·,·,·
O=c1c(=NNc2ccccc2Cl)c(=O)c2ccccc12,0.1,7.9*,4.1,3.4,8.4*,-0.2,0.3,4.7,1.6,23.7*
O=C(Nc1nnc(SCC(=O)N2CCCc3ccccc32)s1)c1ccccc1,1.0,8.0*,7.0,-2.1,10.1*,-0.8,2.4,8.0*,0.2,3.7
